# From PubChem
# Bst PK mod = Pyruvate Kinase; purified pyruvate kinase, luminescence ATP production; ribose 5-phosphate activator present at AC10; Potency, µM; 51,000 compounds, 1.2% hits; in the data active = potency below about 11 µM; inconclusive = mostly about 12 µM to 25 µM;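 the screen sought inhibitors and activators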
# HEK293 cAMP ctrl = qHTS Assay for Agonists of the Thyroid Stimulating Hormone Receptor: Activators of Intracellular cAMP Concentrations in Parental HEK 293; parental HEK293 CNG cAMP sensor, membrane potential fluorescence; Potency, µM (highest dose often 57.1 µM), hits mostly activators; 73,000 compounds, 2.5% hits; AID 938, 2007; active = well fitted activation curve with a large enough effect; inconclusive = small, poorly fitted or top-dose-only effect; inactive = no such curve, though single readings can be large or run the other way; note: nearly all actives have a fitted effect of over 55% in size
#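 Parental HEK 293 cells stably expressing a cAMP-gated CNG channel were loaded with membrane potential dye containing 100 uM RO 20-1724 for 60 min. Compound added for 30 min; depolarization read as fluorescence intensity at 590 nm.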
# TSHR ag = qHTS Assay for Agonists of the Thyroid Stimulating Hormone Receptor. Thyrotropin receptor (Homo sapiens), P16473. HEK293-CNG-TSHR cells (CNG channel as cAMP sensor), membrane potential dye, cAMP. Potency, µM (top dose mostly 57.1 µM), most hits filed as activators. 73,000 compounds, 0.48% hits; active = well fitted activation curve with a large enough effect in the main read-out, with a control signal flat, not every such curve was filed as active; inconclusive = small, poorly fitted or top-dose-only effect, or a change in a side signal; inactive = no such curve, though single readings can be large or run the other way; reference of the percent scale not stated here;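 note: the control signal comes from parental cells without the receptor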
#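 HEK 293 cells stably expressing TSHR and a cAMP-gated CNG channel; parental CNG-only cells as counterscreen. Cells preloaded 60 min with membrane potential dye plus 100 uM RO 20-1724, then compound 30 min; fluorescence read at 590 nm.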
# GBA mod = Glucocerebrosidase; Lysosomal acid glucosylceramidase (Homo sapiens), P04062; purified enzyme, resorufin glucoside fluorescence (screen aimed at inhibitors), 20 min; Potency, µM; 48,000 compounds, 1.1% hits; AID 360, 2006; in the data active = potency below about 15 µM; inconclusive = mostly about 16 µM to 33 µM;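 note: the screen sought inhibitors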
# Target sequence (P04062 whole entry, looked up): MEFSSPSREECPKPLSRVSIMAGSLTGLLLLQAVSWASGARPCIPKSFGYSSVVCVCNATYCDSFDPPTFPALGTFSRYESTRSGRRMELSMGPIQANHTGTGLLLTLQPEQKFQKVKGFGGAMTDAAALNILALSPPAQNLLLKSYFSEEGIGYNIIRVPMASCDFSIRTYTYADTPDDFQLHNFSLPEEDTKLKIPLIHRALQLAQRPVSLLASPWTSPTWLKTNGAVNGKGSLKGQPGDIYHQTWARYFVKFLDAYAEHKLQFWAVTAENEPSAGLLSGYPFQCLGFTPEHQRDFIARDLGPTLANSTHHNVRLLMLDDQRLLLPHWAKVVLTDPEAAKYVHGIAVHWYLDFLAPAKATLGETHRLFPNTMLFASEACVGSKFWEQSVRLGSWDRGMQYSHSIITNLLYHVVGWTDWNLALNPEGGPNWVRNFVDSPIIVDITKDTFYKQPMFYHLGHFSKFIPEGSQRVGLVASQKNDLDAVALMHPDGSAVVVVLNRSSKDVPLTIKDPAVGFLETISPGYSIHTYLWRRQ
#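 Wild-type enzyme at 0.2 nM final in 50mM citric acid/KH2PO4, 10mM sodium taurocholate, 0.01% tween-20, pH 5.9, with resorufin beta-D-glucopyranoside at 30 uM final. Compounds titrated, 20 min at RT, red fluorescence read; AC50 from titration.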
# A number is an active result; - = inactive; ? = inconclusive; . = no result shown; [ ] = dose if it differs, or a comment. Rows were chosen to be rich in hits. Some 4% of all compounds tested hit in one or more screens of this group.
SMILES,Bst PK mod,HEK293 cAMP ctrl,TSHR ag,GBA mod
Cc1c(CCC(=O)O)c(=O)oc2cc3occ(-c4ccc(F)cc4)c3cc12,8.3,-,-,-
CC(C)Sc1nc(NCc2ccco2)c2c3c(sc2n1)COC(C)(C)C3,-,-,-,-
Cc1ccc(C)c(NS(=O)(=O)c2cc(C(=O)O)ccc2Cl)c1,.,-,-,.
O=C1C=CC(=Nc2cccc3c(N=C4C=CC(=O)O4)cccc23)O1,.,-[11.4 µM],-[11.4 µM],.
Cc1ccc(S(=O)(=O)N(Cc2nccn2C)C(C)C)cc1,-,-,25µM,-
N#Cc1c(-c2ccco2)cc(-c2ccc(F)cc2)nc1N,4.7,?,?,-
COc1ccc(CNc2ncncc2-c2cccnc2)c(OC)c1,.,-,-,.
Cc1ccc(NC2=Nc3ccccc3CS2)cc1,4.1,-,-,-
COc1ccc(OC)c(NC(=O)c2cc3sccc3n2C)c1,.,25µM,?,-
Nc1ccccc1[N+](=O)[O-],.,-,-,.
O[C@H]([C@H](O)[C@@H](O)c1nc2ccccc2[nH]1)[C@@H](O)c1nc2ccccc2[nH]1,.,-[11.4 µM],-[11.4 µM],.
c1ccc(CCc2ccccc2-c2nc(-c3ccccn3)no2)cc1,.,25µM,?,-
Cn1c(=O)c2nc(-c3ccccc3)oc2c2ccccc21,0.43,?,?,-
Cc1ccc(C(C(=O)NC(C)(C)C)N(CC2CCCO2)C(=O)Cn2nnc(-c3ccc(C)o3)n2)cc1 (stereo unspecified),-,25µM,?,-
CCN(C(=O)CCc1nc(-c2ccccc2F)no1)c1cc(OC)ccc1OC,-,?,?,15
Cc1c(Cl)c(S(N)(=O)=O)cc2c1=NC=NS=2(=O)O,.,-[11.4 µM],-[11.4 µM],.
COc1ccc(-c2nnc(-c3ccc(N)cc3)o2)cc1,3.3,-,-,-
Cn1cc(C(=O)c2ccc(Cl)cc2)cc1-c1nc2ccccc2n1C,-,32µM,?,-
CC(=O)Nc1ccc(S(=O)(=O)N2CCN(c3nc(NC4CCCC4)c4ccccc4n3)CC2)cc1,.,-[11.4 µM],?,.
COC(=O)CC1=COC(O)C2C(CO)=CC[C@@H]12 (stereo partly specified),.,-[11.4 µM],-[11.4 µM],.
Cn1c(C(=O)Nc2ccc3c(c2)OCO3)cc2sccc21,6.4,-,-,-
COC(=O)c1cccc(NC(=O)NC2CCCN2S(=O)(=O)c2ccc(Cl)cc2)c1 (stereo unspecified),9.5,-,.,-
CCC(=O)Nc1cccc(NC(=O)CSc2nnc(C(C)C)n2CC)c1,-,13µM,?,-
O=c1cc(-c2ccccc2)oc2c1ccc1ccccc12,.,32µM,?,.
COc1ccccc1-c1ccc2ncnc(N3CCNCC3)c2c1,.,-,-,.
SMILES,Bst PK mod,HEK293 cAMP ctrl,TSHR ag,GBA mod
COc1ccccc1-c1cc(N(C)Cc2ccco2)ncn1,.,-,.,.
C=CCn1c(SCC(O)Cn2c3ccccc3c3ccccc32)nnc1-c1ccco1 (stereo unspecified),-,25µM,?,-
C[C@H](N)C(=O)OC(C)(C)Cc1ccc(Cl)cc1,.,-,-,.
c1ccc(-c2noc(-c3ccc4c(c3)OCO4)n2)nc1,0.86,-,-,-
CCCCn1c2nc3ccccc3nc2c2c(=O)n(CC(C)C)cnc21,-,.,.,.
COCCCn1c2nc3ccccc3nc2c2c(=O)n(Cc3ccccc3Cl)cnc21,-,25µM,?,-
CCC1Oc2ccc(C)cc2N(CC(=O)N(Cc2ccc3c(c2)OCO3)CC2CCCO2)C1=O (stereo unspecified),-,5µM,?,-
COc1ccc(NC(=O)C2CCN(c3nc(C)nc4c3CCC4)CC2)cc1,-,32µM,?,-
CSC1=Nc2sc3c(c2C2=NCCN12)CCCC3,-,?,?,6.4
Cc1cc(C)nc(SCNC(=O)c2ccc(F)cc2)n1,-,-,-,-
C=CCNc1oc(-c2cccc3ccccc23)nc1C#N,-,-,-,-
CCn1c(Cn2nnc(-c3ccccc3)n2)nnc1SCC(=O)Nc1ccccc1,-,?,?,9.6
Cc1onc(-c2ccccc2)c1C(=O)N1CCCN(C(=O)c2c(-c3ccccc3)noc2C)CC1,-,-,-,-
CCCCNc1nc(SC)nc2nc[nH]c12,.,-[11.4 µM],-[11.4 µM],.
CCc1nc(SCCO)c2oc3ccccc3c2n1,-,-,-,?
C=C[C@@]1(C)C=C2CC[C@@H]3[C@](C)(CCC[C@@]3(C)C(=O)O)[C@H]2CC1,.,-,-,.
Cc1cc(C(=O)CSc2nnc(C3COc4ccccc4O3)n2C)c(C)n1-c1ccc(F)cc1 (stereo unspecified),-,10µM,?,-
O=C(COC(=O)Cc1cn2ccsc2n1)NC12CC3CC(CC(C3)C1)C2,-,-,-,.
COc1ccc(NC(=O)C2CCN(c3cc(C)nc(-c4ccccc4)n3)CC2)cc1,-,-,-,13
COc1ccc(Nc2nc(N)nc(CN3CCc4ccccc4C3)n2)cc1,.,-,-,.
COc1cc(NC(=O)c2cccs2)cc(OC)c1,.,-,-,-
O=C(CSc1nc2cccnc2n1Cc1ccccc1)NCc1ccco1,-,6.3µM,?,-
CN(c1ccccc1)c1nc(-n2ccnc2)nc(-n2ccnc2)n1,-,-,.,.
c1csc(-c2nn3c(-c4ccncc4)nnc3s2)c1,.,-,-,-
Cc1c(Cl)cccc1NC(=O)c1cc(-c2ccc(O)cc2)on1,.,-,-,.
SMILES,Bst PK mod,HEK293 cAMP ctrl,TSHR ag,GBA mod
CCOc1ccc2[nH]c(=O)c(CN(Cc3ccc(C)cc3)C(=O)N3CCCC3)cc2c1,-,32µM,?,-
O=C(Cn1cccc1)Nc1ccc(OC(F)(F)F)cc1,-,-,-,15
COc1cc(NC(=O)c2cc3sccc3n2C)cc(OC)c1,4,?,?,.
c1csc(-c2csc3nc(CN4CCOCC4)nc(NCc4ccc5c(c4)OCO5)c23)c1,-,13µM,?,-
Cn1c(C(=O)NCc2ccc3c(c2)OCO3)cc2sccc21,-,?,?,-
c1coc(-c2nnc3sc(-c4cccs4)nn23)c1,9,.,.,.
COc1ccc(NC(=O)C2CCCN(c3c4c(nc5ncnn35)CCC4)C2)cc1 (stereo unspecified),-,-,-,-
O=[N+]([O-])c1ccc(NN=C2c3ccccc3Cc3ccccc32)c([N+](=O)[O-])c1,.,-[11.4 µM],-[11.4 µM],.
CSc1nc(-c2ccco2)cc(-c2ccccc2)c1C#N,-,?,?,-
CCNc1nc(C)nc2c1oc1ccccc12,-,-,-,-
COc1ccccc1CNc1ncnc2ccc(-c3ccoc3)cc12,.,20µM,?,.
O=C(O)CCCN1CCCCC1,.,-[11.4 µM],-[11.4 µM],.
N#CCCN1CCN(C(=S)c2ccc(-c3cc(Cl)ccc3Cl)o2)CC1,-,?,?,-
c1ccc(N(c2ccccc2)c2nc(-n3ccnc3)nc(-n3ccnc3)n2)cc1,-,25µM,?,-
N#Cc1c2c(c(N3CCN(c4ccccn4)CC3)n3c1nc1ccccc13)CCC2,.,-,-,.
CN1CCN(c2ncc3nc(-c4ccc(Cl)cc4)c(=O)n(C)c3n2)CC1,.,-,-,.
